Most compounds without a hit are left out; they make up all but 15% or so of the library.
Sm TGR inh – S. mansoni TGR enzyme inhibition; Q962Y6; purified TGR, DTNB reduction, TNB absorbance 405 nm; Potency, µM (series often up to 114 µM), inactives show at the top dose activity change, negative = inhibition, most hits filed as inhibitors; actives 3% (n = 360,000); note: potency is the fitted concentration of half-maximal effect; % is set by controls: 0 for no effect and ±100 for the full control effect; nearly all actives have a fitted effect of over 60% in size
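Kinetic colorimetric format: TGR-catalysed, NADPH-driven DTNB reduction monitored via TNB absorbance. Enzyme dispensed at 20 nM; compound exposure 15 min at room temperature before reaction start.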
HCMV antiviral – inhibitors of human cytomegalovirus; HFF cells, HCMV-luciferase reporter, 72 h; hits give low values; activity change, negative = inhibition, % at 57.5 µM; AID 1259415; actives 4.5% (n = 410,000); in the data active = activity change below about -60%; inconclusive = no clear call, values can overlap the other calls; inactive = above about -39%; note: % is set by controls: 0 for no effect and ±100 for the full control effect
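Two compound doses tested in HFFs infected with HCMV-luciferase, MOI 1 PFU/cell, 72 h at 37C. Lysate luminescence read with OneGlo; data normalized against buffer-only and 10uM Salinomycin inhibitor controls.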
SARS PLP yeast – inhibitors of SARS-CoV papain-like protease in yeast | S. cerevisiae expressing SARS-CoV PLpro, growth rescue | Potency, µM (titrated, usually from 32.9 µM), for the others: top-dose activity, positive = growth rescue, actives largely listed as activators | actives 0.19% (n = 330,000) | AID 485353; calls by dose curve; note: potency is the fitted concentration of half-maximal effect; 0% is about no effect; nearly all actives have a fitted effect of over 55% in size
Pf growth 48h – P. falciparum growth inhibition at 48 hours (one generation). Potency, µM (highest dose often 28.7 µM), for inactives: at the highest dose activity change, negative = inhibition, actives largely listed as inhibitors. actives 5.9% (n = 310,000). P. falciparum luciferase growth in erythrocytes, 48 h; note: potency is the fitted concentration of half-maximal effect; % is set by controls: 0 for no effect and ±100 for the full control effect
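Luminescence readout; reporter = integrated firefly luciferase in P. falciparum. RBC culture at 2% hematocrit, 0.1% parasitemia final, 37 C/5% CO2; decreased signal taken as growth inhibition.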
HCV inhibitor – inhibitors of hepatitis C virus infection | Huh7.5.1 HCVcc-Cre infection, luciferase reporter, 44 h | Potency, µM (series often up to 41.8 µM), for inactives: at the highest dose activity change, negative = inhibition, actives largely listed as inhibitors | actives 3.4% (n = 340,000); note: potency is the fitted concentration of half-maximal effect; % is set by controls: 0 for no effect and ±100 for the full control effect
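Infectious HCV cell culture screen: compound-treated cells (1,000/well, pre-plated 4 h) are infected with HCVcc-Cre at roughly 0.5 moi and grown 44 h. Infection is quantified by luciferase signal after 15 min substrate incubation at room temperature.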
Pf growth 96h – inhibits malaria parasite growth, 96 h. AID 504834. P. falciparum luciferase reporter growth, 96 h. actives 6.9% (n = 320,000). Potency, µM (doses to about 28.7 µM), without a hit: at the top dose activity change, negative = inhibition, most hits filed as inhibitors; note: potency is the fitted concentration of half-maximal effect; % is set by controls: 0 for no effect and ±100 for the full control effect
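Compounds incubated with erythrocytes infected by luciferase-expressing P. falciparum (2% hematocrit, 0.05% parasitemia final) for 96 hours, 37 C in 5% CO2. Growth inhibition scored as decreased luciferase luminescence.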
Active calls of the source: *; u = inconclusive; x = no result given; [ ] = dose if it differs, or a comment. Unless noted, calls come from the whole dose curve; as a rule, active = well fitted curve in the direction sought with a large enough effect; inconclusive = small, poorly fitted or top-dose-only effect, or another doubt; inactive = no such curve, though single readings can be large; an effect the other way counts as inactive or inconclusive.

SMILES	Sm TGR inh	HCMV antiviral	SARS PLP yeast	Pf growth 48h	HCV inhibitor	Pf growth 96h
C#Cc1ccc(C(=O)Nc2ccc(N3CCC(C)CC3)c(C(N)=O)c2)cc1	5.7%	u	-0.1%	1.85µM*	-21.9%	u
Cc1cnc([N+](=O)[O-])n1CCOC(=O)NC(=O)c1ccc(C(F)(F)F)cc1	0.6%	39.1	9.9%	-8.7%	24.9%	u
CC(=O)Nc1c([N+](=O)[O-])cc2c3c(cccc13)CC2	x	-0.1	x	x	x	x
CCCC(=O)C1C(=O)CC(C)(C)C(c2cc(C)no2)C1=O (stereo not given)	-1.0%	19.6	u	7.0%	-0.8%	0.117µM*
Cc1ccc(-c2nc(NC(=O)c3nn(C)cc3[N+](=O)[O-])sc2C)cc1	-2.2%	-104.0*	-11.4%	9.1%	4.47µM*	x
CC(=O)Nc1ccc(NC2CCCCC2NS(=O)(=O)c2ccc(Cl)cc2)cc1 (stereo not given)	6.6%	-5.9	-0.1%	3.5%	-12.9%	4.0%
O=C1/C(=C/Nc2ccc3c(c2)OCO3)CCc2ccccc21	u	-62.0*	-30.1%	x	u	-96.6%
CN(CC(=O)Nc1ccccc1Cl)C(=O)COC(=O)c1nc(Cl)c(Cl)c(Cl)c1Cl	17.8µM*	54.9	-4.3%	-4.5%	u	0.0%
CCCCN(C(=O)c1cc(S(=O)(=O)N2CCCCCC2)ccc1OC)c1ccccc1	2.5%	u	0.5%	u	u	u
CCn1c(C(=O)NCc2ccccc2C)cc2oc3ccccc3c21	-5.3%	-82.4*	x	x	x	x
O=C(Cn1c(=O)c2cccn2c2ccccc21)NCc1cccc(F)c1	3.9%	u	3.7%	-16.7%	-10.9%	u
CCOc1ccc(NC(=O)Cn2c(=O)cc(C)c3c(C)nn(-c4ccc(CC)cc4)c32)cc1	3.6%	26.9	x	x	x	x
Cc1cc(C)c(C#N)c(SC(F)F)n1	-18.0%	7.4	3.6%	17.8%	10.3%	0.0%
COc1ccc2sc(N(CCCN(C)C)C(=O)c3ccc(S(=O)(=O)N4CCCC4)cc3)nc2c1	-1.2%	15.1	3.0%	-19.7%	u	6.4%
CCOc1ccc(NC(=S)N(CCOC)C2CCN(C(C)C)CC2)cc1	-2.2%	-14.6	-0.2%	9.8%	u	u
O=C(Cn1cnc2ccccc2c1=O)Nc1ccc(S(=O)(=O)N2CCCC2)cc1	-5.4%	-19.9	0.1%	-15.6%	2.1%	-17.7%
O=C(COc1ccccc1[N+](=O)[O-])N1CCN(c2ccccn2)CC1	-0.3%	-15.2	-1.3%	-22.9%	-12.5%	-2.9%
COc1ccc(CNc2nc(NC(C)=O)nn2-c2ccccc2)cc1	-2.4%	17.2	6.6%	1.9%	5.1%	u
Cc1cnc(NC(=O)c2cccc(S(=O)(=O)N3CC(C)OC(C)C3)c2)s1 (stereo not given)	10.6%	-23.4	2.9%	u	11.2µM*	13.1µM*
COc1ccc(NC(=O)N2CCCC(c3ccccc3)C2)cc1 (stereo not given)	-10.8%	-14.7	-2.9%	-28.5%	-6.1%	2.08µM*
Cc1cccc(Cn2nc(C(C)(C)C)cc2C(=O)Nc2ccc(F)cc2)c1	7.3%	-93.0*	-7.0%	10.4µM*	u	9.28µM*
Cc1nc2ccccc2n1CCc1nc2c3ccccc3nc(SCC(=O)NCc3ccco3)n2n1	u	-61.7*	2.1%	u	u	-28.4%
O=C(c1ccccc1F)N1CC(=O)N2[C@@H](CO)[C@H](c3ccc(Br)cc3)[C@@H]2C1	x	14.0	x	x	x	x

Screening results from PubChem BioAssay.
